test system: RIOK3; settings: concentration: 1 μM, replicates: in singlicate; n = 1
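Also: KINOMEscan kinase panel screen.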

Compound	%Inh [%]
COc1ccc(Nc2nccc(NCCNC(=O)Nc3cc(C)ccc3C)n2)cc1 [GSK1379899]	24
Cn1cnc2c(N)ncnc21 [SKF-97623]	0
Fc1ccc(-c2nc[nH]c2-c2ccncc2)cc1 [SB-217360]	0
CNc1nc(-c2ccc3c(N)n[nH]c3c2)cc(N2C[C@@H](C(=O)Nc3ccccc3)CC[C@H]2C)n1 [GSK2298859]	38
Nc1ncnc2occ(-c3ccc4c(c3)CCN4C(=O)Cc3cc(F)ccc3F)c12 [GSK2645446]	0
COc1ccc2cc(-c3nc(-c4ccccc4C(C)C)[nH]c3-c3ccncc3)ccc2c1 [SB-660566]	0
CC(=O)c1cccc(NC(=O)NC2CCN(c3ccnc(Nc4ccc(F)cc4)n3)C2)c1 (stereo not shown) [GSK1379710]	33
Cc1c(Cn2c3ccccc3n3c(=O)cc(N4CCOCC4)nc23)cccc1C(F)(F)F [GSK2306394]	0
CCc1ccc(-c2ccc3c(c2)-c2n[nH]cc2S(=O)(=O)N3C)cc1	26
COc1ccc(-c2coc3ccc(-c4nnc(C)o4)cc23)cc1	0
COc1cccc(CNC(=O)NC2CCN(c3ccnc(Nc4ccc(F)cc4)n3)C2)c1 (stereo not shown) [GSK1379723]	0
COC(=O)C(Cc1ccccc1)NC(=O)NC1CCN(c2ccnc(Nc3ccc(F)cc3)n2)C1 (stereo not shown) [GSK1379714]	34
COc1ccc(Nc2nccc(N3CCC(NC(=O)C(C)c4ccc(Cl)cc4)C3)n2)cc1 (stereo not shown) [GSK1379735]	17
Cc1ccccc1Cn1ccn2c(=O)cc(N3CCOCC3)nc12 [GSK2269905]	0
NS(=O)(=O)c1cccc(N/C=C2\C(=O)Nc3ccc(S(=O)(=O)Cc4c(Cl)cccc4Cl)cc32)c1 [GSK398099]	19
O=c1cc(N2CCOCC2)nc2n(Cc3ccccc3F)ccn12 [GSK2297428]	28
CC[C@@H]1CO[C@H](C(=O)Nc2ccccc2)CN1c1cc(-c2ccc3c(N)n[nH]c3c2)nc(NC)n1 [GSK2376236]	40
CNc1nc(-c2ccc3c(N)n[nH]c3c2)cc(N2C[C@@H](C(=O)NC3CCCCC3)OC[C@H]2C)n1 [GSK2375584]	35

Compound	%Inh [%]
O=c1cc(N2CCOCC2)nc2n(Cc3cccc(Cl)c3Cl)c3ccccc3n12 [GSK2299009]	32
c1ccc(-c2ccnc3[nH]ccc23)cc1 [SB-693578]	0
Cn1cncc1C(=O)NC1CCN(c2ccnc(Nc3ccc(F)cc3)n2)C1 (stereo not shown) [GSK1379717]	2
COc1ccc(Nc2nccc(N3CCC(NC(=O)c4cc5ccccc5s4)C3)n2)cc1 (stereo not shown) [GSK1379738]	36
COc1ccc(CSc2nnc(-c3ccc4ncsc4c3)o2)cc1C(F)(F)F	22
COC(=O)C(NC(=O)NC1CCN(c2ccnc(Nc3ccc(F)cc3)n2)C1)c1ccccc1 (stereo not shown) [GSK1379712]	3
CS(=O)(=O)Cc1ccc(Nc2nccc(-c3c(-c4cccc(NC(=O)C5CCCCC5)c4)nn4ncccc34)n2)cc1 [GSK350559]	36
Cc1ccc(-c2nc(Nc3ccncc3)c3ccccc3n2)s1 [GSK189015]	23
Cc1ccc(NC(=O)Nc2ccc(Cl)c(C(F)(F)F)c2)cc1-c1ccc(C(=O)Nc2ccncc2)cc1 [GSK1398470]	13
CC(C)c1cc(-c2ccc3c(N)n[nH]c3c2)nc(N)n1 [GSK2250882]	82
Cc1nccc(-c2c(-c3ccc(F)cc3)ncn2CCCN2CCOCC2)n1.Cl [SB-282975]	27
FC(F)(F)c1ccccc1-c1cc(-c2c[nH]nc2-c2ccccn2)ccn1 [GW679396]	10
Cc1ccc(NC(=O)Nc2ccccc2)cc1-c1ccc(C(=O)Nc2ccncc2)cc1 [GSK1398471]	17
Cn1cncc1-c1cc2c(Nc3ccc(OCc4ccccc4)cc3)ncnc2cn1 [GW281179]	6
Nc1nccc(-c2c(-c3ccc(F)cc3)ncn2C2CCN(Cc3ccccc3)CC2)n1 [SB-219980]	0
Cc1c(Cn2c(C)c(C)n3c(=O)cc(N4CCOCC4)nc23)cccc1C(F)(F)F [GSK2328680]	0
COc1ccc(Nc2nccc(-c3ccc(NC(=O)c4cc5cc(F)ccc5[nH]4)cc3)n2)cc1 [GSK1229496]	53
Fc1ccc(-c2nc3n(c2-c2ccncc2)CCS3)cc1 [GI98581]	14

test system: RIPK1; settings: concentration: 1 μM, replicates: in singlicate; n = 1

Compound	%Inh [%]
COc1ccc(Nc2nccc(NCCNC(=O)Nc3cc(C)ccc3C)n2)cc1 [GSK1379899]	4
Cn1cnc2c(N)ncnc21 [SKF-97623]	10
Fc1ccc(-c2nc[nH]c2-c2ccncc2)cc1 [SB-217360]	0
CNc1nc(-c2ccc3c(N)n[nH]c3c2)cc(N2C[C@@H](C(=O)Nc3ccccc3)CC[C@H]2C)n1 [GSK2298859]	1
Nc1ncnc2occ(-c3ccc4c(c3)CCN4C(=O)Cc3cc(F)ccc3F)c12 [GSK2645446]	98.6
COc1ccc2cc(-c3nc(-c4ccccc4C(C)C)[nH]c3-c3ccncc3)ccc2c1 [SB-660566]	2
COc1cc2ncnc(Nc3cccc(Br)c3)c2cc1OC.Cl [GI230329]	2
CC(=O)c1cccc(NC(=O)NC2CCN(c3ccnc(Nc4ccc(F)cc4)n3)C2)c1 (stereo not shown) [GSK1379710]	29
Cc1c(Cn2c3ccccc3n3c(=O)cc(N4CCOCC4)nc23)cccc1C(F)(F)F [GSK2306394]	4
CCc1ccc(-c2ccc3c(c2)-c2n[nH]cc2S(=O)(=O)N3C)cc1	0
COc1ccc(-c2coc3ccc(-c4nnc(C)o4)cc23)cc1	0
COc1cccc(CNC(=O)NC2CCN(c3ccnc(Nc4ccc(F)cc4)n3)C2)c1 (stereo not shown) [GSK1379723]	0
COC(=O)C(Cc1ccccc1)NC(=O)NC1CCN(c2ccnc(Nc3ccc(F)cc3)n2)C1 (stereo not shown) [GSK1379714]	18
COc1ccc(Nc2nccc(N3CCC(NC(=O)C(C)c4ccc(Cl)cc4)C3)n2)cc1 (stereo not shown) [GSK1379735]	5
Cc1ccccc1Cn1ccn2c(=O)cc(N3CCOCC3)nc12 [GSK2269905]	0
NS(=O)(=O)c1cccc(N/C=C2\C(=O)Nc3ccc(S(=O)(=O)Cc4c(Cl)cccc4Cl)cc32)c1 [GSK398099]	0
O=c1cc(N2CCOCC2)nc2n(Cc3ccccc3F)ccn12 [GSK2297428]	0
CC[C@@H]1CO[C@H](C(=O)Nc2ccccc2)CN1c1cc(-c2ccc3c(N)n[nH]c3c2)nc(NC)n1 [GSK2376236]	0
CNc1nc(-c2ccc3c(N)n[nH]c3c2)cc(N2C[C@@H](C(=O)NC3CCCCC3)OC[C@H]2C)n1 [GSK2375584]	10

Compound	%Inh [%]
O=c1cc(N2CCOCC2)nc2n(Cc3cccc(Cl)c3Cl)c3ccccc3n12 [GSK2299009]	19
c1ccc(-c2ccnc3[nH]ccc23)cc1 [SB-693578]	0
Cn1cncc1C(=O)NC1CCN(c2ccnc(Nc3ccc(F)cc3)n2)C1 (stereo not shown) [GSK1379717]	2
COc1ccc(Nc2nccc(N3CCC(NC(=O)c4cc5ccccc5s4)C3)n2)cc1 (stereo not shown) [GSK1379738]	28
COc1ccc(CSc2nnc(-c3ccc4ncsc4c3)o2)cc1C(F)(F)F	0
COC(=O)C(NC(=O)NC1CCN(c2ccnc(Nc3ccc(F)cc3)n2)C1)c1ccccc1 (stereo not shown) [GSK1379712]	20
CS(=O)(=O)Cc1ccc(Nc2nccc(-c3c(-c4cccc(NC(=O)C5CCCCC5)c4)nn4ncccc34)n2)cc1 [GSK350559]	13
Cc1ccc(-c2nc(Nc3ccncc3)c3ccccc3n2)s1 [GSK189015]	0
Cc1ccc(NC(=O)Nc2ccc(Cl)c(C(F)(F)F)c2)cc1-c1ccc(C(=O)Nc2ccncc2)cc1 [GSK1398470]	17
CC(C)c1cc(-c2ccc3c(N)n[nH]c3c2)nc(N)n1 [GSK2250882]	0
Cc1nccc(-c2c(-c3ccc(F)cc3)ncn2CCCN2CCOCC2)n1.Cl [SB-282975]	15
FC(F)(F)c1ccccc1-c1cc(-c2c[nH]nc2-c2ccccn2)ccn1 [GW679396]	12
Cc1ccc(NC(=O)Nc2ccccc2)cc1-c1ccc(C(=O)Nc2ccncc2)cc1 [GSK1398471]	0
Cn1cncc1-c1cc2c(Nc3ccc(OCc4ccccc4)cc3)ncnc2cn1 [GW281179]	0
Nc1nccc(-c2c(-c3ccc(F)cc3)ncn2C2CCN(Cc3ccccc3)CC2)n1 [SB-219980]	0
Cc1c(Cn2c(C)c(C)n3c(=O)cc(N4CCOCC4)nc23)cccc1C(F)(F)F [GSK2328680]	17
COc1ccc(Nc2nccc(-c3ccc(NC(=O)c4cc5cc(F)ccc5[nH]4)cc3)n2)cc1 [GSK1229496]	5
Fc1ccc(-c2nc3n(c2-c2ccncc2)CCS3)cc1 [GI98581]	0

From PMC5540273 (PLoS ONE, 2017)
